Experimental data from PubChem BioAssay (EPA / NIEHS).
Several values for one entry are separate records, joined by “and”; a condition that tells them apart may be missing. Identical values can stand only once. Some compounds were tested as several samples or in several runs, with calls that do not always agree. Activity calls are given as the source filed them. Rule for the calls: active = hit-call score of the fitted dose curve at least 0.9, where 1 is the maximum; inactive = score below 0.9.

Columns and labels:
[1] = read-out: Vascular cell adhesion molecule 1 (VCAM1), VCAM1 (gene 7412); assay: BSK_hDFCGF_VCAM1: BioMAP Diversity Plus: hDFCGF Assay for Vascular cell adhesion molecule 1 (VCAM1) Biomarker Activity (AID 2283065); settings: primary human foreskin fibroblasts; actives raise or lower the signal;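 for AC50: VCAM-1 protein level quantified by ELISA after 24 h chemical exposure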
Procedure, shortened: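 Measured after 24 h chemical treatment of primary human skin fibroblasts, VCAM-1 was detected by ELISA and concentration-response analysed in both directions versus DMSO vehicle.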

[2] = read-out: Plasminogen activator inhibitor-1 (PAI1), SERPINE1 (gene 5054); assay: BSK_hDFCGF_PAI1: BioMAP Diversity Plus: hDFCGF Assay for Plasminogen activator inhibitor-1 (PAI1) Biomarker Activity (AID 2283066); settings: primary human foreskin fibroblasts; actives raise or lower the signal
Procedure, shortened: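 Human skin fibroblast cultures receive chemical for 24 h before PAI-1 is measured by ELISA; signal changes are fitted bidirectionally against DMSO-treated wells.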

[3] = read-out: Intercellular Adhesion Molecule 1 (ICAM1), ICAM1 (gene 3383); assay: BSK_KF3CT_ICAM1: BioMAP Diversity Plus: KF3CT Assay for Intercellular Adhesion Molecule 1 (ICAM1) Biomarker Activity (AID 2283067); settings: primary human keratinocytes with fibroblasts; actives raise or lower the signal
Procedure, shortened: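 Bidirectional curve fitting against a DMSO baseline was applied to ICAM-1 ELISA signal from primary human skin co-cultures harvested 24 h after treatment, with SRB staining of parallel wells for overt cytotoxicity.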

[4] = BSK_KF3CT_SRB: Viability Assessment in the BioMAP Diversity Plus: KF3CT Assay (AID 2283069); settings: primary human keratinocytes with fibroblasts;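 note: total protein by sulforhodamine B staining as a cytotoxicity measure; read 24 h after compound addition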
Procedure, shortened: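 Cytotoxicity was gauged by SRB staining (0.1% SRB, 10% TCA fixation, 560 nm) of parallel cultures at 24 h. The cells were primary human skin keratinocytes co-cultured with fibroblasts, and activity was fitted in both directions against DMSO.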

[5] = read-out: Interleukin-1 alpha (IL1a), IL1A (gene 3552); assay: BSK_KF3CT_IL1a: BioMAP Diversity Plus: KF3CT Assay for Interleukin-1 alpha (IL1a) Biomarker Activity (AID 2283070); settings: primary human keratinocytes with fibroblasts; actives raise or lower the signal
Procedure, shortened: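 IL-1a was detected by ELISA 24 h after chemical treatment of a co-culture of human skin keratinocytes and foreskin fibroblasts. Gain or loss of signal was fitted against the DMSO baseline.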

[6] = read-out: TIMP metallopeptidase inhibitor 2 (TIMP2), TIMP2 (gene 7077); assay: BSK_KF3CT_TIMP2: BioMAP Diversity Plus: KF3CT Assay for TIMP metallopeptidase inhibitor 2 (TIMP2) Biomarker Activity (AID 2283071); settings: primary human keratinocytes with fibroblasts; actives raise or lower the signal
Procedure, shortened: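 Measurements come from ELISA detection of TIMP-2 at 24 hours in a dosed human keratinocyte and foreskin fibroblast co-culture. DMSO serves as negative control and baseline.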

[7] = read-out: Transforming growth factor beta 1 (TGFb1), TGFB1 (gene 7040); assay: BSK_KF3CT_TGFb1: BioMAP Diversity Plus: KF3CT Assay for Transforming growth factor beta 1 (TGFb1) Biomarker Activity (AID 2283072); settings: primary human keratinocytes with fibroblasts; actives raise or lower the signal
Procedure, shortened: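 TGF-b1 ELISA on a 24 h dosed co-culture of human keratinocytes and foreskin fibroblasts; cytotoxicity tracked in parallel cultures by SRB staining.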

[8] = read-out: C-C motif chemokine 2 (Homo sapiens) (UniProt P13500); assay: BSK_KF3CT_MCP1: BioMAP Diversity Plus: KF3CT Assay for Monocyte Chemoattractant Protein 1 (MCP1/CCL2) Biomarker Activity (AID 2283073); settings: primary human keratinocytes with fibroblasts; actives raise or lower the signal
Procedure, shortened: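 Biomarker MCP-1 is measured by ELISA in primary human keratinocytes co-cultured with foreskin fibroblasts, 24 h after chemical treatment; DMSO serves as the negative control and activity baseline.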

[9] = read-out: Matrix Metallopeptidase 9 (MMP9), MMP9 (gene 4318); assay: BSK_KF3CT_MMP9: BioMAP Diversity Plus: KF3CT Assay for Matrix Metallopeptidase 9 (MMP9) Biomarker Activity (AID 2283074); settings: primary human keratinocytes with fibroblasts; actives raise or lower the signal;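 for AC50: MMP9 protein level quantified by ELISA in the co-culture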
Procedure, shortened: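 MMP-9 quantified by ELISA after 24 h chemical treatment of primary human skin keratinocyte/fibroblast co-cultures; gain or loss fitted against DMSO, with parallel SRB staining (0.1% SRB, 560 nm) for overt cytotoxicity.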

[10] = read-out: urokinase plasminogen activator (uPA), PLAU (gene 5328); assay: BSK_KF3CT_uPA: BioMAP Diversity Plus: KF3CT Assay for urokinase plasminogen activator (uPA) Biomarker Activity (AID 2283075); settings: primary human keratinocytes with fibroblasts; actives raise or lower the signal
Procedure, shortened: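 ELISA read-out of uPA 24 h after dosing human skin keratinocytes co-cultured with foreskin fibroblasts. Signal change fitted both ways relative to DMSO; sulforhodamine B on parallel cultures marks overt cytotoxicity.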

CD40, CD40 (gene 958) = assay: BSK_LPS_CD40: BioMAP Diversity Plus: LPS Assay for CD40 Biomarker Activity (AID 2283076); settings: primary human HUVEC with PBMC; actives raise or lower the signal
Procedure, shortened: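 Using a multiplexed primary human co-culture (umbilical vein endothelium plus PBMC), CD40 was read by ELISA 24 h after dosing, with cytotoxicity tracked by sulforhodamine B staining of parallel cultures and activity fitted bidirectionally versus DMSO.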

[11] = read-out: E-selectin (Homo sapiens) (UniProt P16581); assay: BSK_LPS_Eselectin: BioMAP Diversity Plus: LPS Assay for Eselectin Biomarker Activity (AID 2283077); settings: primary human HUVEC with PBMC; actives raise or lower the signal
Procedure, shortened: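 Dose chemical onto LPS-driven HUVEC/PBMC co-culture; after 24 h, run ELISA for E-selectin; fit up- and down-going responses relative to DMSO control.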

[12] = read-out: Interleukin-8 (IL8), CXCL8 (gene 3576); assay: BSK_LPS_IL8: BioMAP Diversity Plus: LPS Assay for Interleukin-8 (IL8) Biomarker Activity (AID 2283078); settings: primary human HUVEC with PBMC; actives raise or lower the signal
Procedure, shortened: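 In this LPS system, chemical-treated human umbilical vein endothelium/PBMC co-cultures were harvested at 24 h for IL-8 ELISA.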

[13] = BSK_LPS_SRB: Viability Assessment in the BioMAP Diversity Plus: LPS Assay (AID 2283079); settings: primary human HUVEC with PBMC;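 note: total protein by sulforhodamine B absorbance as a cytotoxicity measure; measured one day after compound addition; fitted in both directions against DMSO so loss or gain of signal counts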
Procedure, shortened: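 Cytotoxicity endpoint in human endothelial–PBMC co-culture: 24 h exposure, then SRB (0.1%) staining, 560 nm read.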

[14] = read-out: Interleukin-1 alpha (IL1a), IL1A (gene 3552); assay: BSK_LPS_IL1a: BioMAP Diversity Plus: LPS Assay for Interleukin-1 alpha (IL1a) Biomarker Activity (AID 2283080); settings: primary human HUVEC with PBMC; actives raise or lower the signal
Procedure, shortened: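 Primary human HUVEC and PBMC co-culture stimulated with LPS is dosed and harvested at 24 h. Both increases and decreases in ELISA-measured IL-1a are scored relative to DMSO.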

[15] = read-out: Monocyte Chemoattractant Protein-1 (MCP1), CCL2 (gene 6347); assay: BSK_LPS_MCP1: BioMAP Diversity Plus: LPS Assay for Monocyte Chemoattractant Protein-1 (MCP1) Biomarker Activity (AID 2283081); settings: primary human HUVEC with PBMC; actives raise or lower the signal;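 for AC50: secreted MCP-1 protein quantified by ELISA in culture supernatant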
Procedure, shortened: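 Values derive from bidirectional fitting against DMSO of ELISA-measured MCP-1 in a human primary endothelial and mononuclear cell co-culture, 24 h after chemical addition under LPS activation.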

[16] = BSK_LPS_PGE2: BioMAP Diversity Plus: LPS Assay for Prostaglandin E2 (PGE2) Biomarker Activity (AID 2283082); settings: primary human HUVEC with PBMC; actives raise or lower the signal;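 for AC50: secreted prostaglandin E2 measured by ELISA in LPS-stimulated co-culture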
Procedure, shortened: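 Primary human endothelial cells and blood mononuclear cells, co-cultured with LPS, receive test chemical; PGE2 ELISA follows at 24 h, with SRB-stained parallel cultures flagging cytotoxicity.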

[17] = read-out: Macrophage colony-stimulating factor (MCSF), CSF1 (gene 1435); assay: BSK_LPS_MCSF: BioMAP Diversity Plus: LPS Assay for Macrophage colony-stimulating factor (MCSF) Biomarker Activity (AID 2283083); settings: primary human HUVEC with PBMC; actives raise or lower the signal
Procedure, shortened: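 Bidirectional fit versus DMSO of ELISA-measured M-CSF in co-cultured human umbilical vein endothelial cells and PBMC, sampled 24 h after dosing.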

[18] = read-out: Tissue Factor, F3 (gene 2152); assay: BSK_LPS_TissueFactor: BioMAP Diversity Plus: LPS Assay for Tissue Factor Biomarker Activity (AID 2283084); settings: primary human HUVEC with PBMC; actives raise or lower the signal
Procedure, shortened: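 Read-out: CD142 ELISA, 24 h. System: LPS-driven human endothelial/PBMC co-culture. Analysis: up- or down-signal fitted against DMSO.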

[19] = read-out: Interferon-gamma inducible Protein 10 (IP10), CXCL10 (gene 3627); assay: BSK_KF3CT_IP10: BioMAP Diversity Plus: KF3CT Assay for Interferon-gamma inducible Protein 10 (IP10) Biomarker Activity (AID 2283068); settings: primary human keratinocytes with fibroblasts; actives raise or lower the signal
Procedure, shortened: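 In a primary skin co-culture of keratinocytes and fibroblasts, IP-10 is quantified by ELISA at 24 h after dosing. SRB staining of parallel wells monitors overt toxicity. Curves are fitted both directions against DMSO.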

Measured: AC50

Chain of E-selectin (Homo sapiens) (P16581 whole entry, looked up): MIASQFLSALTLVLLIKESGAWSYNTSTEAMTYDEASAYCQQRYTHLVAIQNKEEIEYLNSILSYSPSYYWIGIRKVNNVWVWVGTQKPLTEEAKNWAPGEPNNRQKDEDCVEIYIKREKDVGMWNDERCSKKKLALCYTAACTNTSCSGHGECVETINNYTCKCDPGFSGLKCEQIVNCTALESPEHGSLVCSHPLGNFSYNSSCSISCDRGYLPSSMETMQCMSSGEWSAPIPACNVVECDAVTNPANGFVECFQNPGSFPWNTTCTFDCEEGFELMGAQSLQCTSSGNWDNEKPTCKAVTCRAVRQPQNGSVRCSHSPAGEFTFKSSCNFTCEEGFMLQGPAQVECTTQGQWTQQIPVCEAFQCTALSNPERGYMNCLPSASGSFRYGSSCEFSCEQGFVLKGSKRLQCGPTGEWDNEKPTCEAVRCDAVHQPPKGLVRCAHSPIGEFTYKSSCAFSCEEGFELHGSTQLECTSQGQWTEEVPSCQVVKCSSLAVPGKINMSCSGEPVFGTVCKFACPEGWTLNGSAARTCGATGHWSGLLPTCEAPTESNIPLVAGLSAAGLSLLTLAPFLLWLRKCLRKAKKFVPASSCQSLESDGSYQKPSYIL

C[C@]12CCC(=O)C[C@@H]1CC[C@@H]1[C@@H]2CC[C@]2(C)[C@@H](O)CC[C@@H]12
active: [11] 28.1 µM | [13] 19.8 µM | [15] 26 µM | [17] 19 µM
not listed: [19]
inactive: all other assays above

O=[N+]([O-])c1ccc2c3c(cccc13)CC2
active: [6] 11.4 µM
not listed: [19]
inactive: all other assays above

NC(=S)Nc1ccccc1
not listed: [19]
inactive: all other assays above

CC(=O)OC(c1ccccc1)C(Cl)(Cl)Cl (centres undefined)
inactive: [1] | [2] | [3] | [19] | [4] | [5] | [6] | [8] | [9] | [10] | CD40, CD40 (gene 958) | [11] | [12] | [13] | [14] | [15] | [16] | [18]
active: [14] 17.6 µM

Oc1ccc(-c2ccccc2)cc1
active: [5] 11.5 µM | [8] 16 nM
not listed: [17]
inactive: all other assays above

COc1cc(-c2ccc(N)c(OC)c2)ccc1N
active: [1] 19.2 µM | [16] 3.63 µM and 9 µM | [18] 19.2 µM
inactive: [1] | [2] | [3] | [4] | [5] | [6] | [7] | [8] | [9] | [10] | CD40, CD40 (gene 958) | [11] | [12] | [13] | [14] | [15] | [18]

O=C(O)C(F)(F)C(F)(F)C(F)(F)C(F)(F)C(F)(F)C(F)(F)C(F)(F)C(F)(F)C(F)(F)C(F)(F)F
active: [1] 11.7 µM and 3.07 µM and 4.25 µM | [2] 10.7 µM and 5.61 µM and 5.09 µM | [3] 12.9 µM and 5 µM and 4.73 µM | [4] 9.99 µM and 5.01 µM and 5.38 µM | [5] 10.8 µM and 3.41 µM and 5.06 µM | [6] 9.27 µM and 6.15 µM and 6.13 µM | [7] 5.59 µM | [8] 7.51 µM and 4.5 µM and 4.55 µM | [9] 6.03 µM and 3.85 µM and 4.19 µM | [10] 9.7 µM and 5.47 µM and 5.16 µM | CD40, CD40 (gene 958) 29.5 µM | [12] 33.8 µM and 2.03 µM | [13] 34.8 µM | [14] 29.6 µM | [15] 30.2 µM | [16] 22.3 µM | [18] 30.2 µM
inactive: CD40, CD40 (gene 958) | [11] | [12] | [13] | [14] | [15] | [16] | [18]

Cc1ccccc1N
inactive: all assays above

CC(C)c1ccc(CO)cc1
inactive: all assays above

CC(=O)C(Cl)C(=O)N(C)C (centres undefined)
active: [5] 13.9 µM | CD40, CD40 (gene 958) 15.5 µM | [11] 15.4 µM | [12] 13.6 µM | [14] 14.4 µM | [15] 27 µM | [16] 7.26 µM | [17] 11.8 µM | [18] 9.35 µM
inactive: all other assays above

Nc1ncc([N+](=O)[O-])s1
not listed: [17]
inactive: all other assays above
